The whole screen tested about 5,500 compounds, of which about 2,000 (36%) were called active. Roughly 18% stayed inconclusive and do not appear here. No stated cut-off is given here; in the data, active means normalized growth mostly below about 0.91 (no sharp cut-off); inconclusive means no clear call, values can overlap the other calls; inactive means mostly above about 0.92. Some of the results follow.
Assay: chemical genetic growth profiling, strain panel (AID 1159580);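 further: tested at 20 µM; growth read once vehicle control cultures reached saturation at 30 °C; 1 = growth at the plate median or of vehicle wells; lower values mean less growth of the strain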
Details: S. cerevisiae deletion strains, growth OD

In the case of `COc1ccc(Nc2nc(NC(=O)Nc3ccc(Cl)cc3)n[nH]2)cc1`, the normalized growth (locus YAR019C, strain CDC15, active compounds read low) is reported as 0.996 (inactive), the normalized growth (locus YBL105C, strain PKC1, active compounds read low) is reported as 0.994 (inactive) and the normalized growth (locus YBR135W, strain CKS1, active compounds read low) is reported as 1 (inactive). For the same compound, the normalized growth (locus YBR136W, strain MEC1, active compounds read low) was 0.992 (inactive), the normalized growth (locus YBR160W, strain CDC28, active compounds read low) was 1 (inactive) and the normalized growth (locus YDL017W, strain CDC7, active compounds read low) was 1 (inactive). The normalized growth (locus YDL028C, strain MPS1, active compounds read low) was 0.986 (inactive), the normalized growth (locus YDL101C, strain DUN1, active compounds read low) was 1 (inactive) and the normalized growth (locus YDL108W, strain KIN28, active compounds read low) was 0.982 (inactive). For the same compound, the normalized growth (locus YDL132W, strain cdc53, active compounds read low) was 0.99 (inactive), the normalized growth (locus YDL214C, strain PRR2, active compounds read low) was 0.867 (inactive) and the normalized growth (locus YDR052C, strain DBF4, active compounds read low) was 1 (inactive). For the same compound, the normalized growth (locus YDR054C, strain cdc34, active compounds read low) was 1 (inactive), the normalized growth (locus YDR226W, strain ADK1, active compounds read low) was 0.994 (inactive) and the normalized growth (locus YDR477W, strain SNF1, active compounds read low) was 0.809 (inactive). For the same compound, the normalized growth (locus YER123W, strain YCK3, active compounds read low) was 0.715 (inactive), the normalized growth (locus YER133W, strain GLC7, active compounds read low) was 0.757 (inactive) and the normalized growth (locus YFL009W, strain cdc4, active compounds read low) was 0.994 (inactive). For the same compound, the normalized growth (locus YFL029C, strain CAK1, active compounds read low) was 0.998 (inactive), the normalized growth (locus YFR003C, strain YPI1, active compounds read low) was 0.996 (inactive) and the normalized growth (locus YFR019W, strain FAB1, active compounds read low) was 0.866 (inactive). The normalized growth (locus YFR028C, strain CDC14, active compounds read low) was 0.988 (inactive), the normalized growth (locus YGR040W, strain KSS1, active compounds read low) was 0.789 (inactive) and the normalized growth (locus YGR052W, strain FMP48, active compounds read low) was 0.788 (inactive). For the same compound, the normalized growth (locus YGR092W, strain DBF2, active compounds read low) was 0.793 (inactive), the normalized growth (locus YHR030C, strain SLT2, active compounds read low) was 0.887 (inactive) and the normalized growth (locus YHR079C, strain IRE1, active compounds read low) was 0.893 (inactive). For the same compound, the normalized growth (locus YHR082C, strain KSP1, active compounds read low) was 0.868 (inactive), the normalized growth (locus YHR205W, strain SCH9, active compounds read low) was 0.842 (inactive) and the normalized growth (locus YIL147C, strain SLN1, active compounds read low) was 0.979 (inactive). The normalized growth (locus YJL095W, strain BCK1, active compounds read low) was 0.861 (inactive), the normalized growth (locus YJL128C, strain PBS2, active compounds read low) was 0.957 (inactive) and the normalized growth (locus YJL157C, strain FAR1, active compounds read low) was 0.88 (inactive). The normalized growth (locus YJR016C, strain ILV3, active compounds read low) was 0.991 (inactive), the normalized growth (locus YJR066W, strain TOR1 (second series), active compounds read low) was 0.758 (inactive) and the normalized growth (locus YJR066W, strain TOR1, active compounds read low) was 0.929 (inactive). The normalized growth (locus YKL048C, strain ELM1, active compounds read low) was 0.854 (inactive), the normalized growth (locus YKL067W, strain YNK1, active compounds read low) was 0.876 (inactive) and the normalized growth (locus YKL101W, strain HSL1, active compounds read low) was 0.83 (inactive). The normalized growth (locus YKL193C, strain SDS22, active compounds read low) was 0.991 (inactive), the normalized growth (locus YKL203C, strain TOR2, active compounds read low) was 0.892 (inactive) and the normalized growth (locus YLR113W, strain HOG1, active compounds read low) was 0.813 (active). For the same compound, the normalized growth (locus YLR133W, strain CKI1, active compounds read low) was 0.795 (inactive), the normalized growth (locus YLR403W, strain SFP1, active compounds read low) was 0.742 (inactive) and the normalized growth (locus YML070W, strain DAK1, active compounds read low) was 0.846 (inactive). The normalized growth (locus YMR001C, strain CDC5, active compounds read low) was 1 (inactive), the normalized growth (locus YMR205C, strain PFK2 (second series), active compounds read low) was 0.782 (inactive) and the normalized growth (locus YMR277W, strain FCP1, active compounds read low) was 0.991 (inactive). For the same compound, the normalized growth (locus YNL006W, strain LST8, active compounds read low) was 1.02 (inactive), the normalized growth (locus YNL020C, strain ARK1, active compounds read low) was 0.811 (inactive) and the normalized growth (locus YNL161W, strain CBK1, active compounds read low) was 0.998 (inactive). For the same compound, the normalized growth (locus YNL183C, strain NPR1, active compounds read low) was 0.763 (inactive), the normalized growth (locus YNL207W, strain RIO2, active compounds read low) was 0.992 (inactive) and the normalized growth (locus YNL222W, strain SSU72, active compounds read low) was 0.993 (inactive). The normalized growth (locus YNL307C, strain MCK1 (second series), active compounds read low) was 0.832 (inactive), the normalized growth (locus YOL078W, strain AVO1, active compounds read low) was 0.991 (inactive) and the normalized growth (locus YOL136C, strain PFK27, active compounds read low) was 0.848 (inactive). For the same compound, the normalized growth (locus YOR061W, strain CKA2, active compounds read low) was 0.741 (inactive), the normalized growth (locus YOR119C, strain RIO1, active compounds read low) was 0.853 (inactive) and the normalized growth (locus YOR231W, strain MKK1, active compounds read low) was 0.94 (inactive). For the same compound, the normalized growth (locus YOR329C, strain SCD5, active compounds read low) was 1 (inactive), the normalized growth (locus YPL031C, strain PHO85, active compounds read low) was 0.749 (inactive) and the normalized growth (locus YPL153C, strain RAD53, active compounds read low) was 0.756 (inactive). For the same compound, the normalized growth (locus YPL204W, strain HRR25, active compounds read low) was 0.795 (inactive), the normalized growth (locus YPL209C, strain IPL1, active compounds read low) was 0.996 (inactive) and the normalized growth (locus YPL256C, strain CLN2, active compounds read low) was 0.797 (active). The normalized growth (locus YPR025C, strain CCL1, active compounds read low) was 0.99 (inactive), the normalized growth (locus YPR106W, strain ISR1, active compounds read low) was 0.991 (inactive) and the normalized growth (locus YPR111W, strain DBF20, active compounds read low) was 0.981 (inactive). For the same compound, the normalized growth (strain NNK1, active compounds read low) was 0.99 (inactive) and the normalized growth (strain TSCII, active compounds read low) was 1 (inactive).

Reference: PubChem BioAssay AID1159580 (chemical genetic matrix, 2015)
